A selection: hits, their analogues and other compounds. The true share with any hit is near 6.8%.
Pf Dd2 growth: P. falciparum Dd2 growth inhibition. SYBR Green, 72 h; hits give low values. activity change, % at 10 µM. actives 2.3% (n = 94,000). AID 1159554; in the data active = activity change below about -80%; inconclusive = no clear call, values can overlap the other calls
T cruzi growth-1: T. cruzi proliferation inhibition. AID 624255. inhibition, % at 8.34 µM. T. cruzi beta-gal in NIH3T3, GalScreen luminescence, 90 h. actives 5.9% (n = 77,000);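 active = mean inhibition above about 93%, with at least 55% of replicates each passing it, limit read from the data, passing the limit was not always enough; inconclusive = only one of those two conditions holds; inactive = neither condition holds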
C diff HTS: inhibitors of Clostridium difficile growth. Clostridium difficile clinical isolate growth, OD600, 24 h; hits give low values. growth activity, negative = inhibition, % at 16 µg/mL (by protocol). actives 0.25% (n = 86,000). AID 1259249;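 active = mean growth activity at or below -80% and every replicate also at or below -80%; inconclusive = mean at or below -80% but some replicate above -80%; inactive = mean growth activity above -80%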;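 note: 0% = DMSO wells and -100% = levofloxacin 16 µg/mL wells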
T cruzi growth-2: blocks T. cruzi growth in NIH3T3 host cells | AID 651739 | inhibition, % at 8.35 µM | shares compounds with T cruzi growth-1 | T. cruzi beta-gal in NIH3T3, GalScreen luminescence, 90 h | actives 72% (n = 5,600);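 active = mean replicate inhibition above about 95% and at least 55% of replicates individually reaching it, limit read from the data; inconclusive = only one of the two criteria is met; inactive = neither criterion is met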
T cruzi growth-3: inhibitors of T. cruzi proliferation | T. cruzi beta-gal in NIH3T3, GalScreen luminescence, 90 h | inhibition, % at 2.09 µM | AID 651740 | actives 21% (n = 5,600) | shares compounds with T cruzi growth-1;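 active = mean inhibition above about 95%, with at least 55% of replicates also reaching it, limit read from the data; inconclusive = meets just one of the two conditions; inactive = meets neither condition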;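 note: plate controls were neutral control median for no effect and positive control median for full effect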
3T3 cytotox: NIH/3T3 (mouse) viability loss; NIH/3T3 viability, CellTiter-Glo ATP luminescence, 90 h; actives 14% (n = 5,600); shares compounds with T cruzi growth-1; cytotoxicity (signal decrease), % at 8.35 µM; AID 651742;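 active = mean signal decrease across replicates above about 35% based on untreated-well scatter, with enough replicates individually passing, limit read from the data; inconclusive = no rule stated though some were filed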;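 note: 0% = median of neutral control wells and 100% = median of positive control wells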
NIH3T3 tox 2: cytotoxicity in mouse NIH/3T3 fibroblasts | shares compounds with T cruzi growth-1 | NIH/3T3 viability, CellTiter-Glo ATP luminescence, 90 h | inhibition, % at 24.9 µM | actives 56% (n = 5,600) | AID 651744;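 active = mean loss of cell viability signal at or above a set limit, and enough replicates individually reaching it; inconclusive = meets only the mean limit or only the replicate share; inactive = meets neither condition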;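 note: 0% = median of neutral control wells and 100% = median of positive control wells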
Numbers without * were called inactive; ? = inconclusive; . = no result shown.

SMILES | Pf Dd2 growth | T cruzi growth-1 | C diff HTS | T cruzi growth-2 | T cruzi growth-3 | 3T3 cytotox | NIH3T3 tox 2
COc1ccc(S(=O)(=O)N2CCCCN3[C@H](CO)[C@@H](c4ccc(-c5cccnc5)cc4)[C@@H]3C2)cc1 | -16.0 | 109.3* | -16.6 | ? | 40.6 | 16.6 | 36.6*
COc1ccc(S(=O)(=O)N(C)C[C@H]2OCCCC[C@@H](C)Oc3ccc(NC(=O)Nc4ccccc4)cc3C(=O)N([C@H](C)CO)C[C@@H]2C)cc1 | -8.9 | -53.2 | 1.4 | . | . | . | .
C[C@@H](NC(=O)C[C@@H]1C=C[C@H](NC(=O)C2CCOCC2)[C@H](CO)O1)c1ccccc1 | -4.1 | 17.9 | -2.5 | . | . | . | .
CC(C)CC#Cc1ccc2c(c1)O[C@@H](CN(C)Cc1ccc3c(c1)OCO3)[C@H](C)CN([C@H](C)CO)S2(=O)=O | -72.6 | 61.3 | 25.6 | . | . | . | .
CNC[C@@H]1OCCCC[C@@H](C)Oc2ccc(NC(=O)Cc3ccccc3)cc2C(=O)N([C@H](C)CO)C[C@H]1C | 42.3 | 73.7 | -4.1 | . | . | . | .
C[C@@H]1CN([C@@H](C)CO)S(=O)(=O)c2ccc(C#C[C@@H](C)O)cc2O[C@@H]1CN(C)C(=O)Nc1ccccc1 | -8.1 | 70.9 | 4.1 | . | . | . | .
O=C(Nc1ccc(Cl)cc1)N1C[C@@H]2[C@H](c3ccccc31)[C@H](CO)N2C(=O)c1ccccn1 | 3.2 | -17.1 | 0.7 | . | . | . | .
CCN(C[C@@H]1N[C@@H](CO)[C@H]1c1ccc(-c2cccc(C#N)c2)cc1)C(C)=O | -2.3 | -89.2 | 0.1 | . | . | . | .
C[C@H]1CN([C@@H](C)CO)S(=O)(=O)c2ccc(C#CC3CCCCC3)cc2O[C@@H]1CN(C)C | -47.8 | 109.2* | 16.2 | 109.0* | 81.3 | 17.6 | 103.7*
CCCC#Cc1ccc2c(c1)O[C@H](CN(C)Cc1ccc3c(c1)OCO3)[C@H](C)CN([C@H](C)CO)S2(=O)=O | ? | 129.8* | 13.3 | 100.2* | 109.5* | 6.2 | 104.3*
CCC(=O)N1CCCCN2[C@H](CO)[C@H](c3ccc(C#Cc4ccccc4F)cc3)[C@@H]2C1 | -13.0 | 120.5* | -16.5 | 98.8* | 88.1 | 69.4* | 57.7*
COc1ccc(NC(=O)Nc2ccc3c(c2)C(=O)N([C@H](C)CO)C[C@H](C)[C@H](CN(C)Cc2ccc4c(c2)OCO4)OCCCC[C@H](C)O3)cc1 | -68.0 | ? | 1.8 | 98.2* | 99.2* | 9.3 | 103.2*
OC[C@H]1[C@H](c2ccc(C#Cc3ccccc3F)cc2)[C@H]2CN(Cc3cncnc3)CCCCN21 | -14.0 | 101.0* | -2.9 | 107.8* | 69.9 | 39.5* | 102.9*
CC(C)(O)C#Cc1ccc([C@@H]2[C@H]3CN(C(=O)c4cccc(F)c4)CCCCN3[C@H]2CO)cc1 | 11.9 | 90.8 | 4.4 | . | . | . | .
C[C@@H]1CCCCO[C@H](CN(C)Cc2ccncc2)[C@H](C)CN([C@H](C)CO)C(=O)c2cc(NS(=O)(=O)c3cccs3)ccc2O1 | -32.7 | 33.0 | -0.3 | . | . | . | .
COc1cccc(S(=O)(=O)N[C@H]2CC[C@H](CCn3cc(-c4ccccc4OC)nn3)O[C@@H]2CO)c1 | -5.0 | ? | 1.1 | 23.7 | -6.0 | 10.2 | 32.5
COc1ccc(S(=O)(=O)Nc2ccc3c(c2)C(=O)N([C@H](C)CO)C[C@H](C)[C@H](CN(C)S(=O)(=O)c2ccc(OC)cc2)OCCCC[C@@H](C)O3)cc1 | -41.7 | 48.4 | -3.1 | . | . | . | .
COc1ccccc1CNC(=O)C[C@@H]1CC[C@H]2[C@@H](COC[C@@H](O)CN2Cc2ccccc2)O1 | 2.6 | . | 1.8 | . | . | . | .
Cc1ccc(-c2ccc([C@H]3[C@H](CO)N4CCCCN(C(=O)c5ccc(F)cc5)C[C@@H]34)cc2)cc1 | 3.5 | 103.2* | 32.7 | ? | 41.2 | 21.9 | 106.4*
COc1cccc(NC(=O)N(C)C[C@@H]2Oc3cc(/C=C/c4ccccc4)ccc3S(=O)(=O)N([C@@H](C)CO)C[C@@H]2C)c1 | -77.2 | . | -9.3 | . | . | . | .
CO[C@H]1CN(C)C(=O)c2ccc(NC(=O)C3CC3)cc2OC[C@H](C)N(Cc2ccc(F)cc2)C[C@@H]1C | 10.9 | . | -17.2 | . | . | . | .
CN(C)C(=O)c1cccc(-c2ccc3c(c2)[C@@H]2[C@@H](CCN2C(=O)C2CCOCC2)[C@@H](CO)N3)c1 | 4.0 | 94.1 | 0.2 | . | . | . | .
C[C@@H]1CN([C@H](C)CO)C(=O)c2cc(NC(=O)Cc3ccccc3)ccc2O[C@@H]1CN(C)C(=O)Nc1cccc2ccccc12 | -59.1 | -135.4 | -8.2 | . | . | . | .
C[C@@H]1CCCCO[C@@H](CN(C)S(=O)(=O)c2ccc(F)cc2)[C@@H](C)CN([C@H](C)CO)C(=O)c2cc(NC(=O)Nc3ccc(F)cc3)ccc2O1 | -46.3 | -9.4 | -1.6 | . | . | . | .
N#C[C@@H]1[C@H](c2ccc(-c3cccc(F)c3)cc2)[C@H](CO)N1C(=O)NC1CCCCC1 | -4.9 | . | 23.1 | . | . | . | .
SMILES | Pf Dd2 growth | T cruzi growth-1 | C diff HTS | T cruzi growth-2 | T cruzi growth-3 | 3T3 cytotox | NIH3T3 tox 2
C[C@H](CO)N1C[C@H](C)[C@@H](CN(C)S(=O)(=O)c2cccs2)OCCCC[C@H](C)Oc2ccc(NC(=O)Nc3ccc(F)cc3)cc2C1=O | -63.1 | 79.3 | 2.7 | . | . | . | .
Cc1noc(C)c1S(=O)(=O)N(C)C[C@@H]1Oc2ccc(NC(=O)NC3CCCCC3)cc2CC(=O)N([C@H](C)CO)C[C@@H]1C | 10.2 | 14.4 | 16.8 | . | . | . | .
Cc1ccc(S(=O)(=O)Nc2ccc3c(c2)CC(=O)N([C@H](C)CO)C[C@H](C)[C@H](CN(C)Cc2ccc(C(=O)O)cc2)O3)cc1 | 33.3 | 18.6 | . | . | . | . | .
C[C@H]1CCCCO[C@@H](CN(C)S(=O)(=O)c2ccccc2)[C@@H](C)CN([C@@H](C)CO)C(=O)c2cc(NC(=O)Nc3ccc(C(F)(F)F)cc3)ccc2O1 | -82.7* | 99.8* | -7.2 | 100.4* | 112.5* | 18.7 | 8.2
O=C(Nc1ccccc1)N1CCCCN2[C@H](CO)[C@H](c3ccc(-c4ccncc4)cc3)[C@@H]2C1 | 23.8 | 70.4 | 0.3 | . | . | . | .
C[C@H]1CN([C@@H](C)CO)C(=O)c2cc(-c3ccncc3)cnc2O[C@@H]1CN(C)C(=O)C1CCC1 | 24.8 | 45.1 | . | . | . | . | .
COc1cccc(NC(=O)N[C@H]2C=C[C@@H](CC(=O)N3CCCCC3)O[C@H]2CO)c1 | -7.8 | 4.2 | 5.7 | . | . | . | .
CNC[C@H]1OCCCC[C@H](C)Oc2ccc(NC(=O)NC(C)C)cc2C(=O)N([C@@H](C)CO)C[C@@H]1C | -27.9 | 25.5 | -2.6 | . | . | . | .
C[C@H](CO)N1C[C@H](C)[C@H](CN(C)C)Oc2cc(-c3ccncc3)ccc2S1(=O)=O | 10.3 | 11.1 | -0.8 | . | . | . | .
O=C(C[C@@H]1CC[C@H](NS(=O)(=O)c2ccccc2)[C@@H](CO)O1)N1CCC(Cc2ccccc2)CC1 | -5.6 | . | -6.1 | . | . | . | .
CC(C)C#Cc1ccc([C@@H]2[C@H](C#N)N(C(=O)C3CCC3)[C@H]2CO)cc1 | -16.6 | ? | 8.3 | 103.7* | 73.4 | 15.4 | 34.5*

Screens: PubChem BioAssay, Broad Institute
